In PubChem BioAssay:

Test system: XIP peptide (Xip251-270)
Experiment: compounds binding XIP fragment 251-270 – biochemical, small-molecule microarray, fluorescence 635/667 nm, 0.5 µg/mL protein, primary screen (AID 1183)
Conditions: fluorescence 635 nm, higher = more signal

SMILES	composite z-score
C[C@@H](c1ccccc1)N1C(=O)[C@H]2[C@H]3[C@H](O)[C@H](O)CC(=NNC(=O)OCc4ccccc4)[C@@H]3CC[C@H]2C1=O	0.209
COc1ccc(O[C@H]2C=C[C@@H](c3ccccc3)O[C@@H]2CON=C(C)CCN2CCCc3nc(C)c(C)cc32)cc1	0.693
O=C1C=C[C@@H](O)[C@@H]2[C@@H]3C(=O)N(C4CCCCC4)C(=O)[C@@H]3CC[C@@H]12	0.178

Test system: not listed separately
Experiment: blood-stage malaria parasite viability loss – strain 3D7, DAPI fluorescence, 100 nL, primary screen (AID 1184);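 also: parasites grown inside human red blood cells in medium with human serum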
Conditions: P. falciparum 3D7 growth, 3 d, higher = more signal

SMILES	z-score
COCOc1ccc(Br)cc1C(=O)C=Cc1ccc2c(c1)OCO2	-1.42
CCOC(=O)CCN1C(=O)[C@H]2[C@H]3[C@H](O)[C@H](O)CC(=NNC(=O)OCc4ccccc4)[C@H]3CC[C@H]2C1=O	-0.873
COc1cccc([C@H]2Oc3ccc(OC)cc3C(=NOCC[C@@H]3C=C[C@H](OC(C)=O)[C@@H](COC(C)=O)O3)[C@@H]2O)c1	0.956
CC1(C)O[C@H]2OC([C@H](O)CON3C(=O)c4ccccc4C3=O)[C@H](O)[C@H]2O1 (stereo partly specified)	0.696
CC(C)=CCCC(C)=CCON=C1[C@H]2CCn3c(=O)n(-c4ccccc4)c(=O)n3[C@H]2[C@H](O)[C@@H]2O[C@H]12	-2.23
CCOC(=O)CCN1C(=O)[C@H]2[C@H]3[C@H](O)[C@H](O)CC(=NNC(=O)OCc4ccc(OC)cc4)[C@H]3CC[C@H]2C1=O	0.144
COc1ccc(COC(=O)NN=C2C[C@@H](O)[C@@H](O)[C@@H]3[C@@H]4C(=O)N([C@@H](C)c5ccccc5)C(=O)[C@@H]4CC[C@@H]23)cc1	-0.503
CCOC(=O)[C@H](Cc1ccccc1)NC(=O)CCC1CC(OC(=O)NCc2cccc3ccccc23)CC2(CCCC(COC(=O)NCCc3ccc(Cl)cc3)O2)O1 (stereo partly specified)	-1.93
